Laboratory results published in ChEMBL document CHEMBL4513216, “Probing the Open Global Health Chemical Diversity Library for Multistage-Active Starting Points for Next-Generation Antimalarials” (ACS Infect Dis, 2020).
Among all 69,000 compounds or so, about 8,600 (12%) showed an effect of 50% or more. This is one part of a sample in which strong results are shown more often than they occur.

Test system: Plasmodium berghei
Test: Screen against P. berghei liver stage (PbLuc), transformed with Luciferase, at 10uM
Format: functional, HepG2
Settings: tested at 10 uM

| SMILES | INHIBITION [%] |
| --- | --- |
| O=C(NCCC1CN(C2CCCC2)CCO1)c1c[nH]c(=O)[nH]c1=O (stereo unspecified) | 8.08 |
| COCCNC(=O)[C@@]12CCO[C@@H]1CCN(Cc1ccc(OC)cc1)C2 | 39.2 |
| C/N=C1/c2cc3cc(OC)ccc3n2CCN1Cc1ccccc1 | 67.6 |
| O=C(C1=CCCC1)N1C[C@@H]2COC[C@]2(COc2ncccc2F)C1 | 16.8 |
| CC(=O)Nc1ccc(CNC(C)c2c(C)nn(C)c2C)cc1 (stereo unspecified) | -42.1 |
| N#CCCN1CC(O)CN(C(=O)c2cccc(C(F)(F)F)c2)CC1=O (stereo unspecified) | 57 |
| COc1ccc2c(c1)CN(CC(=O)NC1CCCC1)CC2 | -2.48 |
| CCS(=O)(=O)N(C)CC(=O)Nc1ccc(Br)cn1 | 6.81 |
| Cc1cc(C)nc(N2CCC(C(=O)O)(n3ccc(C(C)(C)C)n3)CC2)n1 | 25.4 |
| COCCNc1ccc(CC2CCCNC2)cn1 (stereo unspecified) | 44.3 |
| CCc1nc(C2CCCN(C(=O)c3ccc(O)nc3)C2)no1 (stereo unspecified) | 43.2 |
| CC(C)COC[C@@H]1CC[C@H]2[C@H](CCN2C(=O)c2ccncc2F)O1 | 13.5 |
| FC(F)(F)c1cccc(N2CCC(NCc3cccnc3)CC2)c1 | 71.2 |
| COc1ccc(C)cc1CCNS(=O)(=O)c1ccc2c(c1)CCC(=O)N2 | 56.3 |
| COC1CCN(c2ccc(F)cc2CN(C)C(=O)c2cc[nH]n2)CC1 | -74.8 |
| Cc1nc(C)c(C(=O)N2CCc3nnc(C4CCCCN4C)n3CC2)o1 (stereo unspecified) | -4.68 |

| SMILES | INHIBITION [%] |
| --- | --- |
| CCc1noc(C(C)N(C)CC(=O)Nc2ccc(Cl)c(C(F)(F)F)c2)n1 (stereo unspecified) | 90.2 |
| CSCC(CCO)NC(=O)c1cccc(F)c1Cl (stereo unspecified) | 65.9 |
| CC(C)c1ccc(OCCC(=O)N2CCC(C(=O)N(C)C)CC2)cc1 | -37.55 |
| CC(C)(C)C(O)CN1CCN(C(=O)c2ccc3c(c2)COC3)CC1 (stereo unspecified) | 31.8 |
| Cc1ccc(CN2CCC3(CC2)CCN(C(=O)c2cccnc2)C3)o1 | 34 |
| c1cncc(-c2noc(CN3CCOC(Cn4cccn4)C3)n2)c1 (stereo unspecified) | 16.1 |
| O=S(=O)(NCC1COCc2c(-c3ccncc3)nnn2C1)C1CC1 (stereo unspecified) | 18.3 |
| COc1ccc(C[C@H]2CN(c3cc(OC)ncn3)CC[C@H]2OC)cc1 | 74.8 |
| Oc1ccc([C@H]2Oc3cc(O)cc(O)c3C[C@@H]2O)cc1 | 7.5 |
| CCS(=O)(=O)CCNC(=O)C1(c2cccc(Cl)c2)CC1 | 44.8 |
| CCN(c1ccc(C(=O)NCCN2CCOCC2)cc1)S(=O)(=O)CC | 34.2 |
| CO[C@@H]1CCN(c2ncc(F)cn2)[C@@H]2CN(Cc3cccnc3)C[C@@H]21 | 31.4 |
| CC(C)N1CC(C(=O)NCc2cccnc2-n2cccn2)CC1=O (stereo unspecified) | 6.2475 |
| CCCc1cc(N2CCC(NC3CCOCC3)CC2)nc(C)n1 | 22.1 |
| CC(C)CCc1noc(C[S+]([O-])CC(=O)NCc2ccccc2)n1 (stereo unspecified) | 55.3 |
